Measurements published in PubChem BioAssay (Tox21).
Results filed as inconclusive are left out. The source made the active and inactive calls. Unless noted, calls follow the shape of the dose curve; as a rule, active = well fitted curve in the direction sought with a large enough effect in the repeat runs; inconclusive = weak or mixed curves; inactive = no such curve, though single readings can be large; an effect the other way counts as inactive or inconclusive.

Experiments:
[1] = qHTS assay to identify small molecule antagonists of the retinoid acid receptor (RAR) signaling pathway - cell viability counter screen (AID 1159551); also: nearly all actives have a fitted effect of over 35% in size
In short: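 C3RL4 RARE-luciferase line; cpds + retinol 1 uM final, 6 h, 37 C/5% CO2; CellTiter-Glo ATP luminescence, 30 min RT.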

[2] = qHTS assay to identify small molecule antagonists of the retinoic acid receptor (RAR) signaling pathway (AID 1159552; also: nearly all actives have a fitted effect of over 50% in size)
In short: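 Quantitative HTS in C3RL4 RARE-luciferase reporter cells. Compounds were added with 1 uM (final) retinol; luminescence was read after 6 hr.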

[3] = qHTS assay to identify small molecule agonists of the retinoic acid receptor (RAR) signaling pathway (AID 1159553); also: potency is read from the fitted curve at half-maximal effect
In short: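 RARE-luc C3RL4 cells; overnight attachment 37 C/5% CO2; compound (DMSO) 6 hr; luciferase reagent, 30 min RT; luminescence read-out.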

[4] = qHTS assay to identify small molecule antagonists of the estrogen related receptor (ERR) signaling pathway from Tox21 library - cell viability counter screen (AID 1224834); also: nearly all actives have a fitted effect of over 30% in size
In short: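 Multiplexed viability counter screen in ERR cells: 17.5 h compound exposure at 37 C, CellTiter-Fluor added, 30 min at 37 C/5% CO2, fluorescence read.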

[5] = qHTS assay to identify small molecule antagonists of the estrogen related receptor (ERR) signaling pathway - cell viability counter screen (AID 1224818); also: series mostly up to about 46 µM
In short: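 Fluorescence from CellTiter-Fluor, read 30 min after reagent addition at 37 C, measured viability of ERR cells exposed to compounds for 17.5 h. Cells had settled 6 h before dosing.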

[6] = qHTS assay to identify small molecule antagonists of the estrogen related receptor (ERR) signaling pathway (AID 1224819; also: series mostly up to about 46 µM; nearly all actives have a fitted effect of over 50% in size)
In short: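 Luminescence readout (One-Glo, 30 min, RT) of ERR cell line after 18 h compound exposure at 37 C; cells seeded 2,000/well, pre-incubated 6 h, compounds pinned from DMSO stocks.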

[7] = qHTS assay to identify small molecule agonists of the estrogen related receptor (ERR) signaling pathway (AID 1224820)
In short: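 After 6 h plating (2,000 cells/well) and 18 h compound treatment at 37 C, ERR cells were lysed with One-Glo and luminescence read after 30 min at room temperature.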

[8] = test system: estrogen-related receptor alpha (ERRalpha) with PGC-1alpha coactivator, human; assay: qHTS assay to identify small molecule antagonists of the estrogen related receptor signaling pathway with the pleiotropic PPARgamma coactivator (PGC) (AID 1224821; calls by dose curve;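 also: series mostly up to about 46 µM; lower luminescence signal means antagonism of PGC/ERR signalling; nearly all actives have a fitted effect of over 50% in size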)
In short: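 Luminescence from One-Glo luciferase reagent (30 min, room temperature) measured after 18 h compound treatment at 37 °C. Cells carry the PGC/ERR reporter and were seeded 6 h prior to dosing.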

[9] = qHTS assay to identify small molecule antagonists of the estrogen related receptor signaling pathway with the pleiotropic PPARgamma coactivator (PGC) cell viability counter screen (AID 1224822; also: series mostly up to about 46 µM)
In short: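 Fluorescence read-out of CellTiter-Fluor after 30 min at 37 C; PGC/ERR cells, 2,000 per well, had been exposed to DMSO-dissolved compounds for 17.5 h following a 6 h pre-incubation.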

[10] = qHTS assay to identify small molecule agonists of the estrogen related receptor signaling pathway with the pleiotropic PPARgamma coactivator (PGC) (AID 1224823)
In short: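 Luminescence from One-Glo reagent (30 min, room temperature) was read after 18 h compound treatment at 37 C of PGC/ERR cells plated 6 h beforehand; compounds delivered in DMSO by pin tool.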
% is scaled to controls: 0 for no effect and ±100 for the full control effect.

CC(C(=O)O)c1ccc(/C=C2\CCCCC2=O)cc1 (configuration not stated)
inactive: outcome [1] | outcome [2] | Potency [4]
active: Potency [3] 15 µM

OCCc1ccncc1
inactive: outcome [1] | outcome [2] | Potency [3] | Potency [4]

Cc1ccc2c(Cl)cc(Cl)c(O)c2n1
inactive: outcome [1] | outcome [2] | Potency [3] | Potency [4]

O=Cc1ccc([N+](=O)[O-])cc1
active: Potency [3] 19.4 µM
inactive: outcome [1] | outcome [2] | Potency [4]

C[C@H](CN1CCCC1)C(=O)c1ccc(C(F)(F)F)cc1
inactive: outcome [1] | outcome [2] | Potency [3] | Potency [4]

Cc1ccc2ccccc2c1[N+](=O)[O-]
inactive: outcome [1] | outcome [2] | Potency [3] | Potency [4]

CCCC(=O)OCc1ccccc1
inactive: outcome [1] | outcome [2] | Potency [3] | Potency [4]

O=C(O)c1ccccc1-n1cc(C(=O)O)c(=O)c2cc(Nc3c(F)cc(F)cc3Cl)c(Cl)cc21
inactive: outcome [1] | outcome [2] | Potency [3] | Potency [4]

CCOC(C)OCC
inactive: outcome [1] | outcome [2] | Potency [3] | Potency [4]

Clc1ccccc1-c1nc(-c2ccncc2)no1
inactive: outcome [1] | outcome [2] | Potency [4]
active: Potency [3] 2.11 µM

O=C(O)CNc1ccccc1
inactive: outcome [1] | outcome [2] | Potency [4]

CCC(C(=O)O)c1ccc(N2Cc3ccccc3C2=O)cc1 (configuration not stated)
inactive: outcome [1] | outcome [2] | Potency [4]
active: Potency [3] 3.76 µM

CC(C)=CCCC(C)C=O (configuration not stated)
inactive: outcome [1] | outcome [2] | Potency [3] | Potency [4]

O=[N+]([O-])c1ccccc1CCO
inactive: outcome [1] | outcome [2] | Potency [3] | Potency [4]

O=C(c1ccco1)N1CCNCC1
inactive: outcome [1] | outcome [2] | Potency [3] | Potency [4]

c1ccc(CN(Cc2ccccc2)Cc2ccccc2)cc1
inactive: outcome [1] | outcome [2] | Potency [3] | Potency [4]

O=C(O)c1cccnc1Nc1cccc(C(F)(F)F)c1
inactive: outcome [1] | outcome [2] | outcome [5] | Potency [6] | outcome [7] | outcome [8] | outcome [9] | outcome [10] | Potency [4]

Cc1cc(C)c(C)c(O)c1
inactive: outcome [1] | outcome [2] | Potency [3] | Potency [4]

CC1(C)[C@@H]2CC[C@]3(C2)[C@@H]1C(=O)CCC3(C)C
inactive: outcome [1] | outcome [2] | Potency [3] | Potency [4]

NC(=O)c1cc[n+](CC2=C(C(=O)[O-])N3C(=O)[C@@H](NC(=O)Cc4cccs4)[C@H]3SC2)cc1
inactive: outcome [1] | outcome [2] | Potency [3] | Potency [4]

C/C=C1\[C@H]2C=C(C)C[C@]1(N)c1ccc(=O)[nH]c1C2
inactive: outcome [1] | outcome [2] | Potency [3] | Potency [4]

Cc1ccc(S(=O)(=O)NC(=O)NC2CCCC2)cc1
inactive: outcome [1] | outcome [2] | Potency [3] | Potency [4]

CCCCCCCCS
inactive: outcome [1] | outcome [2] | Potency [3] | Potency [4]

O=c1c2ccccc2oc2ccccc12
inactive: outcome [1] | outcome [2] | Potency [4]
active: Potency [3] 27.3 µM

CC(O)CN (configuration not stated)
inactive: outcome [1] | outcome [2] | Potency [3] | Potency [4]

C1=COCCC1
inactive: outcome [1] | outcome [2] | Potency [3] | Potency [4]

CC(CCl)OC(C)CCl (configuration not stated)
inactive: outcome [1] | outcome [2] | Potency [3] | Potency [4]

CCCCCCCCCCCCCCCCCCCl
inactive: activity change, negative = cytotoxicity [1] -1.45% [at 8.39 µM] | activity, negative = inhibition [2] -19.9% [at 8.39 µM] | activation [3] -0.984% [at 8.36 µM] | viability change, negative = cytotoxic [4] -0.218% [at 8.39 µM]

CCCCCCCCC(=O)OCC(C)OC(=O)CCCCCCCC (configuration not stated)
inactive: outcome [1] | outcome [2] | Potency [3] | Potency [4]

CCOc1ccc2c(c1)C(C)CC(C)(C)N2 (configuration not stated)
active: Potency [3] 54.5 µM
inactive: outcome [1] | outcome [2] | Potency [4]

CCC[Si](OC)(OC)OC
inactive: outcome [1] | outcome [2] | Potency [3] | Potency [4]

CC(COc1ccccc1)NC(C)C(O)c1ccc(O)cc1 (configuration not stated)
inactive: outcome [1] | outcome [2] | Potency [3] | Potency [4]

O=c1[nH][nH]c2ccccc12
inactive: outcome [1] | Potency [3] | Potency [4]

CC(=O)Nc1ccccc1O
inactive: outcome [1] | Potency [4]

Nc1cccc2c(=O)[nH][nH]c(=O)c12
inactive: outcome [1] | Potency [3]

CC(C)(C)NCC(O)COc1ccc(NC(=O)NC2CCCCC2)cc1 (configuration not stated)
inactive: outcome [1] | outcome [2] | Potency [4]
